Tat export inh: blocks Tat-dependent protein export in E. coli; E. coli MC4100 TorA-mCherry Tat export, fluorescence; inhibition, % at 10 µM; hit rate 0.036% among 340,000; AID 488895;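 active means mean replicate inhibition at least 50% and at least half of replicates individually reaching 50%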;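 further: exported cargo escapes ClpAP degradation while cytoplasmic cargo is degraded and loses fluorescence; 0% = median of neutral control wells and 100% = median of NaSCN control wells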
E coli growth-1: counter-screen for AddAB inhibitors: E. coli growth inhibition; E. coli V3065 growth, OD600 absorbance, 18 h; inhibition, % at 11.9 µM; hit rate 0.27% among 330,000; AID 449728;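 active means inhibition above the campaign's mean inhibition across all tested compounds plus 3 SD, cut at about 9.9% in these data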;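 further: uninfected addAB+ strain grown without phage in ampicillin broth; 0% = DMSO wells and 100% = ciprofloxacin 0.95 µg/ml wells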
E coli growth-2: E. coli growth inhibition; Escherichia coli growth, OD600, 23 h; stronger effect = lower value; OD600 absorbance (no concentration beside the values); hit rate 0.21% among 330,000;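 active means OD600 absorbance below the run mean of sample wells minus 3.6 SD, in any replicate, cut at about 0.56 in these data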
AddAB inh: less growth of phage-infected E. coli with AddAB | E. coli expressing H. pylori AddAB, absorbance growth | inhibition, % at 11.9 µM | hit rate 0.29% among 330,000; in the data active means inhibition above about 12%;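 further: 0% = vehicle wells of infected cells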
phage Ecoli inh: E. coli growth loss with phage present; hit rate 0.26% among 360,000; growth absorbance; inhibition, % at 11.9 µM; in the data active means inhibition above about 11%
AddAB confirm: growth loss of T4-infected E. coli expressing H. pylori AddAB, confirmed; E. coli V3065 expressing H. pylori AddAB, T4 phage, OD; T4 phage with gene 2 nonsense mutations; inhibition, % at 11.9 µM; hit rate 64% among 880; AID 488942; shares compounds with AddAB inh;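 active means mean inhibition above a set limit taken from the earlier primary screen, cut at about 13% in these data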;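 further: higher means less bacterial growth since AddAB block lets phage replicate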
RecBCD counter: AddAB counter-screen: growth loss of RecBCD+ E. coli infected with mutant T4 phage. hit rate 73% among 880. shares compounds with AddAB inh. inhibition, % at 11.9 µM. E. coli V66 + mutant T4 phage, OD growth;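 active means mean inhibition above the mean of solvent-only control wells plus 3 SD, cut at about 4% in these data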;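 further: optical density read after an 18 h incubation at 37 °C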
Bact viability: reduces bacterial viability, AddAB inhibitor counter-screen; inhibition, % at 11.9 µM; hit rate 35% among 880; shares compounds with AddAB inh; absorbance (AddAB counterscreen); in the data active means inhibition above about 25%
RecBCD conf: confirmation: growth loss of phage-infected RecBCD+ E. coli (RecBCD inhibitor screen) | E. coli V66 + T4 2- phage, growth OD | AID 651982 | shares compounds with phage Ecoli inh | hit rate 45% among 890 | inhibition, % at 11.9 µM;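 active means mean inhibition over triplicates exceeding the hit threshold derived in the original primary screen, cut at about 11% in these data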
Ecoli viability: bacterial viability inhibition counter-screen for RecBCD. shares compounds with phage Ecoli inh. E. coli viability, absorbance (OD) growth. inhibition, % at 11.9 µM. hit rate 29% among 890. AID 651983; in the data active means inhibition above about 20%;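 further: E. coli strain V66 grown with compound alone and no phage infection; 0% = bacteria with DMSO vehicle only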
AddAB counter: growth loss of phage-infected AddAB E. coli, RecBCD counter-screen | E. coli expressing H. pylori AddAB + T4 phage, OD growth; gene 2 mutant T4, recBCD-deleted host | shares compounds with phage Ecoli inh | inhibition, % at 11.9 µM | AID 651984 | hit rate 45% among 890;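 active means mean inhibition above the solvent-only control wells' mean plus 3 SD, cut at about 22% in these data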;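 further: higher means less bacterial growth from phage killing when AddAB is blocked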
The depositor's hits bear a star; ! = a repeat was not active. Shown are actives, neighbours in structure and some others; about 0.51% of the full set was active somewhere.

Screening CCn1cc(C(=O)O)c(=O)c2cc(F)c(N3CCN(C(=S)NC(=O)c4ccc(OC)cc4)CC3)cc21 returned Tat export inh 81*, E coli growth-1 99*, E coli growth-2 0.076*, AddAB inh 99*, phage Ecoli inh 101*, AddAB confirm 100*, RecBCD counter 100*, Bact viability 102*, RecBCD conf 104*, Ecoli viability 105* and AddAB counter 105*.
COC(=O)C(=Nc1ccccc1)/C(C(=O)C(=O)N(C)c1ccccc1)=C(/O)c1ccc(Cl)cc1 was read as E coli growth-2 0.65.
Screening CCCC(=O)NC(c1ccc(OC)cc1)c1ccc2cccnc2c1O (stereo not given) returned Tat export inh -1, E coli growth-1 30*, E coli growth-2 0.64, AddAB inh 28*, phage Ecoli inh 31*, AddAB confirm 25*, RecBCD counter 25*, Bact viability 18, RecBCD conf 16*, Ecoli viability 23* and AddAB counter 23*.
Screening c1ccc(-c2nnc(-c3ccccn3)nc2NC2CCCCC2)cc1 returned Tat export inh -10, E coli growth-1 18*, E coli growth-2 0.41*, AddAB inh 16*, phage Ecoli inh 14*, AddAB confirm 20*, RecBCD counter 15*, Bact viability 14, RecBCD conf 6, Ecoli viability 6 and AddAB counter 18.
Cc1cn([C@H]2C[C@H](N=[N+]=[N-])[C@@H](CO)O2)c(=O)[nH]c1=O was read as Tat export inh 39, E coli growth-1 100*, AddAB inh 100*, phage Ecoli inh 97*, AddAB confirm 100*, RecBCD counter 71*, Bact viability 100*, RecBCD conf 97*, Ecoli viability 93* and AddAB counter 101*.
Screening FC(F)(F)c1cccc(NC(=S)NC2CCCC2)c1 returned Tat export inh 1, E coli growth-1 3, E coli growth-2 0.62, AddAB inh 6 and phage Ecoli inh 8.
`CC(CCN1CCc2nc(-c3ccccc3)c(-c3ccccc3)cc2C1)=NOC(C)c1cn(C(CO)Cc2ccccc2)nn1` (stereo not given) gave E coli growth-2 0.65.
`C=CCSC1=NC(=Cc2cc(OC)c3c(c2)OCO3)C(=O)S1` gave E coli growth-2 0.73.
`O=c1[nH]cc(F)c(=O)[nH]1` gave Tat export inh 11, E coli growth-1 44*, AddAB inh 48*, phage Ecoli inh 53*, AddAB confirm 45*, RecBCD counter 38*, Bact viability 41*, RecBCD conf 63*, Ecoli viability 53* and AddAB counter 70*.
For CCC(ONc1ccccc1C(F)(F)F)(C(=O)NN(C)C)c1ccccc1 (stereo not given) the results were Tat export inh -10, E coli growth-1 23*, E coli growth-2 0.5, AddAB inh 101*, phage Ecoli inh 17*, AddAB confirm 98*, RecBCD counter 14*, Bact viability 62*, RecBCD conf 11*, Ecoli viability 12 and AddAB counter 103*.
Screening CCOC(=O)c1ccc(-c2ccc(C3Nc4ccccc4C(=O)N3O)o2)cc1 (stereo not given) returned Tat export inh 1, E coli growth-1 22*, E coli growth-2 0.64, AddAB inh 21*, phage Ecoli inh 24*, AddAB confirm 20*, RecBCD counter 21*, Bact viability 18, RecBCD conf 16*, Ecoli viability 18 and AddAB counter 14.
`CCN1/C(=C/C(C)=C/c2sc3ccccc3[n+]2CC)Sc2ccccc21` gave Tat export inh inactive, E coli growth-1 38*, E coli growth-2 0.21*, AddAB inh 33*, phage Ecoli inh 14*!, AddAB confirm 55*, RecBCD counter 20*, Bact viability 58*, RecBCD conf 23*, Ecoli viability 25* and AddAB counter 68*.
Screening CCC(=O)NC(c1cccs1)c1ccc2cccnc2c1O (stereo not given) returned Tat export inh -1, E coli growth-1 20*, E coli growth-2 0.64, AddAB inh 21*, phage Ecoli inh 19*, AddAB confirm 10, RecBCD counter 17*, Bact viability 6, RecBCD conf 7, Ecoli viability 12 and AddAB counter 19.
O=C1c2ccccc2C2=Nc3ccccc3SC(c3ccc(Cl)cc3)C12 (stereo not given) was read as Tat export inh -57, E coli growth-1 36*, E coli growth-2 0.66, AddAB inh 25*, phage Ecoli inh 22*, AddAB confirm 39*, RecBCD counter 30*, Bact viability 52*, RecBCD conf 18*, Ecoli viability 16 and AddAB counter 42*.
Screening FC(F)Oc1ccc(NC(=S)NCc2nc3ccccc3[nH]2)cc1 returned Tat export inh -74, E coli growth-1 17*, E coli growth-2 0.54, AddAB inh 16*, phage Ecoli inh 17*, AddAB confirm 33*, RecBCD counter 19*, Bact viability 22, RecBCD conf 21*, Ecoli viability 19 and AddAB counter 36*.
`CCOc1cccc(/C=N/NC(=O)c2cc(-c3cccn3C)n[nH]2)c1O` gave Tat export inh -11, E coli growth-1 12*, AddAB inh 17*, phage Ecoli inh 18*, AddAB confirm 19*, RecBCD counter 21*, Bact viability 20, RecBCD conf 9, Ecoli viability 10 and AddAB counter 15.
For O=C(COc1ccc(Br)cc1)NN=C1SCC(=O)N1c1ccc(F)cc1 the results were E coli growth-2 0.73.
Cc1ccc(C=NNc2cn[nH]c(=O)n2)o1 was read as E coli growth-2 0.69.
For O=C(Oc1cccc2cccnc12)c1cccc([N+](=O)[O-])c1 the results were Tat export inh -6, E coli growth-1 0, E coli growth-2 0.62, AddAB inh 1 and phage Ecoli inh 1.

Screening results deposited in PubChem BioAssay by several laboratories.
